Source: PubChem BioAssay (Broad Institute)
Only a sample is shown.
aSyn 5UTR act – Activators working through SNCA 5'UTR binding (MLPCN); alpha-synuclein 5'UTR reporter, activators screen; activity score, % (tested at 7.5 µM), hits read low; AID 1814; 300,000 tested, 7.1% active; in the data active means activity score below about -60%
Large screens that a line does not name were inactive.

CC1CN(C(=O)c2cccc(COc3ccc(Br)cc3)c2)CC(C)O1 (configuration not stated)	aSyn 5UTR act -104
CCOC(=O)Nc1ccc(NC(=O)c2ccccc2F)cc1	aSyn 5UTR act -149
COc1ccc2c(c1)[nH]c1c(=O)n(/N=C/C3C(C)C=C(C)CC3C)c(=O)[nH]c12 (configuration not stated)	none
c1ccc(-c2noc(CCC3CCCC3)n2)cc1	aSyn 5UTR act -121
CCN(CC)S(=O)(=O)c1cc(C(=O)Nc2ccc(Cl)cn2)ccc1C	aSyn 5UTR act -118
CCOc1ccc2nc(N3CCC(C(=O)N4CCN(c5ncccn5)CC4)CC3)sc2c1	aSyn 5UTR act -75
COc1ccc(Nc2cc(C)c3ccc(O)cc3n2)cc1	aSyn 5UTR act -138.5
CCCCOc1ccc(C(=O)N2CCCC2)cc1	aSyn 5UTR act -63
Cc1cc(N2C(=O)C(O)=C(C(=O)c3cc4ccccc4o3)C2c2ccc(OC(C)C)cc2)no1 (configuration not stated)	aSyn 5UTR act -90.7
CC(=O)Nc1cccc(NC(=O)Nc2ccc(C)c(Cl)c2)c1	aSyn 5UTR act -118
Cc1ccc(-c2cc(-c3ccccc3O)nc(N/N=C/c3cccnc3)n2)cc1	aSyn 5UTR act -99.6
Clc1ccccc1Cn1nnc2c(N3CCOCC3)nc(C3CC3)nc21	none
COc1ccc(Cc2nn3c(-c4ccccc4Br)nnc3s2)cc1	none
O=C(NNC(=S)Nc1ccc(F)cc1)c1ccccc1OC(F)F	aSyn 5UTR act -62.7
Cc1ccc(COc2cccc(/C=N/NC(=O)c3nnn(-c4nonc4N)c3C)c2)cc1	aSyn 5UTR act -152
Cc1ccc(Cn2ccnc2C(=O)Nc2ccccc2)cc1	aSyn 5UTR act -156
Cc1cc(NC(=O)CSc2nc(-c3ccco3)cc(C(F)(F)F)n2)no1	none
C/C(=N/NC(=O)c1ccc2c(c1)OCO2)c1cccc([N+](=O)[O-])c1	aSyn 5UTR act -133
CC(=O)c1sc2c(c1OC(=O)c1ccc(Cl)cc1Cl)c(=O)n(-c1ccccc1)c(=S)n2-c1ccccc1	none
c1ccc(-c2nnc(-c3ccccc3)o2)cc1	aSyn 5UTR act -95.7
Nc1ccc2nc(SCC(=O)N3CCOCC3)sc2c1	aSyn 5UTR act -71
CCCCc1nc2cc(C(=O)N3CCC(O)CC3)ccc2o1	aSyn 5UTR act -82.7
Nc1ccc2nc(SCc3cccc(F)c3)sc2c1	aSyn 5UTR act -139
CC(C)(C)c1ccc(NC(=O)COC(=O)C2(C)CC2(Cl)Cl)cc1 (configuration not stated)	aSyn 5UTR act -138
CCN(CC)S(=O)(=O)c1ccc(N2CCOCC2)c(NC(=O)c2cc([N+](=O)[O-])ccc2Cl)c1	aSyn 5UTR act -164
Cc1cc(OCC(=O)NC(C)(C)C)ccc1Cl	aSyn 5UTR act -93.4
COc1ccc(NCc2nc3ccccc3n2CCOc2ccc(C)cc2)cc1	aSyn 5UTR act -114
CCN(CC)C(=O)c1cc(-c2ccc(Br)cc2)on1	aSyn 5UTR act -152.4
COC(=O)c1ccc(COc2ccc(CNCc3ccc(Cl)cc3)cc2)cc1	aSyn 5UTR act -92
O=C(NCC(c1cccs1)N1CCOCC1)c1ccc(Br)o1 (configuration not stated)	aSyn 5UTR act -71
Cc1cn(CCC(=O)Nc2ccccc2N2CCOCC2)c2ccccc12	aSyn 5UTR act -106
O=C(OCc1nnc(-c2ccccc2)o1)C12CC3CC(CC(Br)(C3)C1)C2	aSyn 5UTR act -105
CCOc1ccc(Nc2nc3cc(S(=O)(=O)N(CC)CC)ccc3o2)cc1	none
O=C1/C(=C/c2ccccc2)Oc2cc(OC(=O)N3CCOCC3)ccc21	aSyn 5UTR act -110
Cc1cc(CNC(=O)c2ccc3nc(Cc4ccccc4F)oc3c2)nn1C	aSyn 5UTR act -135
Cc1ccc(C(=O)N/N=C\c2ccc(-c3ccc(Cl)c(Cl)c3)o2)cn1	aSyn 5UTR act -65.7
CCOc1ccc(NC(=O)c2ccccc2OC)cc1	aSyn 5UTR act -140.5
CC1SCC(NC(=O)c2ccccc2Cl)CS1 (configuration not stated)	aSyn 5UTR act -102
CNC(=O)c1ccc(Nc2nc(-c3ccccc3)nc3ccccc23)cc1	aSyn 5UTR act -89.8
O=C(/C=C/c1cccs1)Nc1ccc(N2CCOCC2)c(S(=O)(=O)Nc2ccccc2Cl)c1	aSyn 5UTR act -139
O=C(c1ccc2nc(Cc3ccccc3F)oc2c1)N1CCCC1	aSyn 5UTR act -150
CN(CC(=O)N1CCCCCC1)S(=O)(=O)c1ccccc1	aSyn 5UTR act -68
Fc1ccc(NC(=S)Nc2nccs2)cc1	aSyn 5UTR act -128.3
CCS(=O)(=O)Nc1cccc(-c2nc3cccnc3s2)c1C	aSyn 5UTR act -99
Cc1cc(/C=C(\C#N)C(=O)NCC2CCCO2)c(C)n1-c1ccc(Cl)cc1 (configuration not stated)	aSyn 5UTR act -267.3
O=C(NCCc1ccccc1)Nc1ccc(Cl)cc1	aSyn 5UTR act -178
CN(C)c1ccc(/C=C2\CCC/C(=C\c3ccccc3)C2=O)cc1	aSyn 5UTR act -81
CN=c1scc(-c2cccs2)n1/N=C/c1ccccc1O	none
C/C(=N/NC(=O)c1ccc(C)s1)c1cccc(NC(=O)COc2ccc(Cl)cc2Cl)c1	aSyn 5UTR act -126
O=C(Nc1ccc2sccc2c1)c1ccc(Cl)s1	aSyn 5UTR act -198.1
Cc1ccc(/C=N/NC(=O)c2cccs2)o1	aSyn 5UTR act -65
Cc1ccc2nc(NC(=O)COC(=O)c3ccncc3)sc2c1	aSyn 5UTR act -118
COc1ccccc1C(=O)Nc1nc2ccccc2s1	none
